# TEAD-YAP inh – TEAD-YAP interaction inhibition | inhibition, % at 9.12 µM | HEK-TIYL cells, TEAD-Gal4/YAP UAS-luciferase luminescence | hit rate 1.4% among 640,000 | AID 1259422; in the data active means inhibition above about 32%;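 further: 0% = median of test compound wells and 100% = reference inhibitor wells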
# GPR151 activ – human GPR151 activation; Q8TDV0; PathHunter beta-arrestin GPR151 cells, luminescence; activation, % at 11.2 µM; hit rate 1% among 650,000; AID 1508602; in the data active means activation above about 4.9%;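 further: 0% = median of compound wells and 100% = cells with positive control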
# FBW7 act – activators of human E3 ligase FBW7. hit rate 0.13% among 650,000. AlphaScreen FBW7–phospho-cyclin E peptide binding, activator screen. Q969H0. AID 1259310. normalized activity (activation), % at 26.1 µM; in the data active means normalized activity above about 1.9%;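 further: purified mutant Fbw7 with reduced substrate affinity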
# MITF inh – human MITF inhibition, primary screen; O75030; AlphaScreen MITF homodimerization, bead proximity signal; inhibition, % at 2.6 µM; hit rate 0.91% among 650,000; AID 1259374; in the data active means inhibition above about 50%;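 further: 0% = vehicle wells with protein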
# Target sequence (O75030 whole entry, looked up): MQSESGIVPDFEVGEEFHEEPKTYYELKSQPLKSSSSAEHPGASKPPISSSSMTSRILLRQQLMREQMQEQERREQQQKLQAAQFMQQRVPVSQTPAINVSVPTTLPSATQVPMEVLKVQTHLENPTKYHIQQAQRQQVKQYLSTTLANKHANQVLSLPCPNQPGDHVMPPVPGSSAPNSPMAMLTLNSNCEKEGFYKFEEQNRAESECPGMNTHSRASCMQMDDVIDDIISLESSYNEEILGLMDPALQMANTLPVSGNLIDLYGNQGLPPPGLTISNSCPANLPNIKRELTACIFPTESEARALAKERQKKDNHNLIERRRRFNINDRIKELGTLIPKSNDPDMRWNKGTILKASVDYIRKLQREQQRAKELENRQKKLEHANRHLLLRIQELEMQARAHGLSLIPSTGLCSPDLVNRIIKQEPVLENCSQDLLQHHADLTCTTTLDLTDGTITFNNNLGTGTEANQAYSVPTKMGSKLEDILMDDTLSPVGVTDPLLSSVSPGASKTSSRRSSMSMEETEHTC
# GPR151 conf act – confirmation of human GPR151 activators; shares compounds with GPR151 activ; GPR151 PathHunter beta-arrestin cells, luminescence, 90 min; % of EA-reagent control over plate median; activation, % at 11.2 µM; 6,700 tested, under 10 active; AID 1508609;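 active means mean percent activation across replicates above the confirmation screen cutoff of 4.91%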
# GPR119 counter – activates human GPR119 in a GPR151 counter-screen; shares compounds with GPR151 activ; GPR119 PathHunter beta-arrestin cells, luminescence, 90 min; 0 = compound-well median, 100 = enzyme-acceptor control; activation, % at 11.2 µM; hit rate 0.3% among 6,700;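 active means mean percent activation in the counterscreen above 29.09%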;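 further: counterscreen on off-target GPR119 to flag nonselective hits from the GPR151 activator screen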
# Active calls of the source: *; · = no result shown. Rows were chosen to be rich in hits. Some 3.4% of all compounds tested hit in one or more screens of this group.
SMILES,TEAD-YAP inh,GPR151 activ,FBW7 act,MITF inh,GPR151 conf act,GPR119 counter
C=CCOc1ccc(C(=O)N2CCN(c3ccc(OC)cc3)CC2)cc1,-8,6.1*,1,8,0,5
Cc1cc(C)c(S(=O)(=O)N(C)C)c(C)c1,5,0,0,9,·,·
O=C(c1ccccc1)N1CCN(C(=O)c2cccnc2)CC1,14,1,0,8,·,·
COc1cc2nc(NCCCOC(C)C)n3nc(-c4cccnc4)nc3c2cc1OC,10,5.2*,0,1,0,-9
CC1(C)CC(=O)C=C(NNC(=O)c2ccc(O)cc2)C1,4,0,0,-16,·,·
CC1CCCN(C(=O)C2CCN(Cc3cccc(O)c3)CC2)C1 (configuration not stated),2,0,0,18,·,·
Cc1nnc(SCC(=O)Nc2ccc(Cl)c(Cl)c2)s1,18,0,0,10,·,·
COc1ccc(NC(=O)CSc2ncn[nH]2)cc1,2,-3,0,-28,·,·
O=c1[nH]cnc2c1[nH]c1ccccc12,19,8.7*,0,9,-1,7
Fc1ccc(OCc2nn3c(-c4ccncc4)nnc3s2)cc1,7,6.1*,-1,3,0,-6
CC(=O)N1CCSc2cc(S(=O)(=O)Nc3ccc(Cl)cc3)ccc21,4,5.0*,0,1,0,2
CN(C(=O)N1CCN(C(=O)N(C)c2ccccc2)CC1)c1ccccc1,1,-1,0,14,·,·
Cc1noc(C)c1-c1nc(NCCO)c2ncn(-c3ccsc3)c2n1,23,1,0,4,·,·
COC(=O)c1ccc(NC(=O)c2c(NCc3ccc(C)o3)sc3c2CCCC3)cc1,-7,8.1*,0,14,1,0
CCOC(=O)N1CCN(C(=O)Cn2cc(NC(=O)Cc3ccccc3OC)cn2)CC1,-1,9.1*,0,2,1,21
CNC(=O)c1ccncc1Nc1cc(Nc2ccc3c(c2)CC(=O)N3)ncc1C(F)(F)F,-7,3,0,2,·,·
COC(=O)c1cc(Nc2cccc(F)c2)c2cccc(OC)c2n1,4,7.9*,0,-14,0,-3
O=C(c1ccc2cc[nH]c2c1)N1CCN(C(=O)C(c2ccccc2)c2ccccc2)CC1,10,5.6*,0,8,-1,-12
CC(=O)N1CCSc2cc(S(=O)(=O)NC3CCCCC3)ccc21,14,6.1*,0,-16,1,2
COc1ccccc1-n1c(CNC(=O)c2ccc(S(=O)(=O)N3CCCCC3)cc2)nnc1SCC(=O)Nc1nccs1,13,5.4*,0,2,-1,-7
Cc1nc2ccccc2nc1N/N=C/c1ccc(O)c(C)c1O,-14,-1,0,-1,·,·
COc1cccc(OCc2nc(N(C)C)c3cc(-c4cn[nH]c4)ccc3n2)c1,-5,1,0,15,·,·
O=C(COCc1nc2ccccc2c(=O)[nH]1)Nc1ccc2c(c1)CCC2,1,-2,1,5,·,·
COc1ccc(CC(=O)N(Cc2nc(-c3ccc(Cl)cc3)no2)C(C)C)cc1,-11,0,0,8,·,·
COc1cc(C2C(C(=O)OCc3ccccc3)=C(C)NC3=C2C(=O)CCC3)ccc1O (configuration not stated),-4,5.5*,0,-2,0,7
SMILES,TEAD-YAP inh,GPR151 activ,FBW7 act,MITF inh,GPR151 conf act,GPR119 counter
CC(C)NS(=O)(=O)c1ccc(NC(=O)Nc2ccccc2)cc1,-32,-1,0,-4,·,·
CC1Oc2ccccc2C=C1/C=C(\NC(=O)c1ccccc1)C(=O)N1CCOCC1 (configuration not stated),7,-1,0,6,·,·
COc1ccc(Cc2nnc(Nc3cc(Cl)ccc3C)[nH]c2=O)cc1,-3,5.0*,0,13,0,14
Cc1ccn(CCC(=O)NCC2Cc3cc(-c4cnccn4)cc(Cl)c3O2)n1 (configuration not stated),-1,12*,0,-9,1,16
COC(=O)CN1C(=O)S/C(=C/c2cccc([N+](=O)[O-])c2O)C1=O,4,5.3*,0,14,0,-12
CCOC(=O)c1c(NC(=O)CNCC(O)CO)sc(C)c1C (configuration not stated),-16,5.3*,0,-11,1,5
CCOC(=O)c1oc2c(C)c(O)ccc2c(=O)c1-c1nncn1-c1ccccc1,2,-1,0,3,·,·
Cc1ccc(S(=O)(=O)CCC(=O)N2CCN(c3ccccn3)CC2)cc1,-3,5.1*,0,4,0,-3
Cc1ccc2sc(-c3ccc(NS(C)(=O)=O)cc3)nc2c1,-20,-1,1,13,·,·
CC1=NC2(CCN(S(C)(=O)=O)CC2)N=C1c1ccccc1,-5,0,-1,0,·,·
O=C1C2=C(C(c3ccc(Cl)cc3)=NCCN2)C(c2ccccc2)N1c1ccccc1 (configuration not stated),-1,0,0,13,·,·
CCOc1cc([N+](=O)[O-])c([N+](=O)[O-])cc1OC,6,-1,0,8,·,·
COc1cc(/C=N/Nc2nnc(C(C)(C)C)c(=O)n2N)ccc1O,8,-1,0,12,·,·
O=c1[nH]c2sc3c(c2c(=O)n1-c1ccccc1)CCCC3,6,0,0,3,·,·
S=C(NCCN1CCOCC1)Nc1cccc2cnccc12,-8,0,0,-11,·,·
CCCNc1nc(Nc2ccncn2)nc2c1ncn2C1CCCCC1,-48,4.9*,0,10,0,13
COc1cccc(CN2CCNC(=O)C2CC(=O)NCC2(N3CCOCC3)CCCC2)c1 (configuration not stated),-3,-1,0,1,·,·
O=C1CCCN1CCCNc1nc2ccccc2n2nnnc12,2,5.9*,0,-7,0,-8
Cc1ccc(-n2c3c(cc(C(=O)NCC4CCCO4)c2=O)C(=O)CC(C)(C)C3)cc1 (configuration not stated),7,11*,0,-3,1,-3
COc1ccccc1N=Cc1sc2ccccc2c1S,10,2,0,3,·,·
O=C(N[C@H]1C[C@H]2C(=O)N3CCC[C@@H]3C(=O)N2C1)c1ccc(Cl)cc1,-10,-2,0,-5,·,·
CCCCNC(=O)/C(=C/c1ccco1)NC(=O)c1ccccc1I,10,9.2*,0,6,0,-9
CCN(CC)S(=O)(=O)c1ccc(C(=O)Nc2nnc(-c3ccc(OC)cc3)o2)cc1,4,5.3*,0,20,0,-2

# High-throughput results: PubChem BioAssay, The Scripps Research Institute Molecular Screening Center
